Assay in all cases: PBM; 200 nM protein, PBS
Details in all cases: dsDNA, one strand shown

Assay [1] concerns the target T1, VENTX (Homo sapiens, UniProt O95231 78-163, R121Q).
T1 sequence: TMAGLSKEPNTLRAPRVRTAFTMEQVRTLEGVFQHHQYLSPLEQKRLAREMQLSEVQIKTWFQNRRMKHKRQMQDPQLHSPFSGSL

Assay [2] deals with T2, VENTX (Homo sapiens, UniProt O95231 78-163).
T2 sequence: T1 sequence with Q44R

Assay [3] deals with T3, VENTX (Homo sapiens, UniProt O95231 78-163, Y115F).
T3 sequence: T1 sequence with Y38F, Q44R

Assay [4] concerns the target VAX1 (Homo sapiens, UniProt Q5SQQ9 86-172).
Assay [5] addresses VAX1 (Homo sapiens, UniProt Q5SQQ9 86-172, T142I).
The target in assay [6] is VAX1 (Homo sapiens, UniProt Q5SQQ9 86-172, K157R).

Numbering of substitutions follows the chain as printed.

Sequence of VAX1 (Homo sapiens, UniProt Q5SQQ9 86-172, T142I) (Q5SQQ9 86-172 T142I): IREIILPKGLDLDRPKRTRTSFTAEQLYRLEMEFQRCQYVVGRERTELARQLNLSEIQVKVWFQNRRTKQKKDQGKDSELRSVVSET
Sequence of VAX1 (Homo sapiens, UniProt Q5SQQ9 86-172) (Q5SQQ9 86-172): as the sequence (Q5SQQ9 86-172 T142I) above, with I57T counted along it
Sequence of VAX1 (Homo sapiens, UniProt Q5SQQ9 86-172, K157R) (Q5SQQ9 86-172 K157R): as the sequence (Q5SQQ9 86-172 T142I) above, with I57T, K72R counted along it

Turning to CCATTAGG, the binding signal in assay [1] is 11.7 upbm affinity estimate (log intensity, higher = more binding, comparable within an allelic series); in assay [2], 12.4 upbm affinity estimate (log intensity, higher = more binding, comparable within an allelic series); in assay [3], 11.4 upbm affinity estimate (log intensity, higher = more binding, comparable within an allelic series).
As to AGCCCGAA, the binding signal in assay [1] was 8.34 upbm affinity estimate (log intensity, higher = more binding, comparable within an allelic series); in assay [2] it was 8.32 upbm affinity estimate (log intensity, higher = more binding, comparable within an allelic series); in assay [3] it was 8.13 upbm affinity estimate (log intensity, higher = more binding, comparable within an allelic series).
As to GTCTCCAC, the binding signal was 8.1 upbm affinity estimate (log intensity, higher = more binding, comparable within an allelic series) in assay [1]; 8.02 upbm affinity estimate (log intensity, higher = more binding, comparable within an allelic series) in assay [2]; 8.1 upbm affinity estimate (log intensity, higher = more binding, comparable within an allelic series) in assay [3].
As for CTCGTGGC, the binding signal is 8.11 upbm affinity estimate (log intensity, higher = more binding, comparable within an allelic series) in assay [1]; 8.09 upbm affinity estimate (log intensity, higher = more binding, comparable within an allelic series) in assay [2]; 8.12 upbm affinity estimate (log intensity, higher = more binding, comparable within an allelic series) in assay [3].
With ACTATTTA, the binding signal in assay [1] was 10.1 upbm affinity estimate (log intensity, higher = more binding, comparable within an allelic series); in assay [2], 10.6 upbm affinity estimate (log intensity, higher = more binding, comparable within an allelic series); in assay [3] it was 10.1 upbm affinity estimate (log intensity, higher = more binding, comparable within an allelic series).
CGATTAAC: the binding signal was 11.4 upbm affinity estimate (log intensity, higher = more binding, comparable within an allelic series) in assay [1]; 12.4 upbm affinity estimate (log intensity, higher = more binding, comparable within an allelic series) in assay [2]; 11.3 upbm affinity estimate (log intensity, higher = more binding, comparable within an allelic series) in assay [3].
Regarding CTGGCAGC, the binding signal in assay [1] is 8.09 upbm affinity estimate (log intensity, higher = more binding, comparable within an allelic series); in assay [2] it was 8.14 upbm affinity estimate (log intensity, higher = more binding, comparable within an allelic series); in assay [3], 8.07 upbm affinity estimate (log intensity, higher = more binding, comparable within an allelic series).
As to GGTCGGGA, the binding signal in assay [1] was 8.05 upbm affinity estimate (log intensity, higher = more binding, comparable within an allelic series); in assay [2], 8.36 upbm affinity estimate (log intensity, higher = more binding, comparable within an allelic series); in assay [3] it was 8.02 upbm affinity estimate (log intensity, higher = more binding, comparable within an allelic series).
With CGGGCGCC, the binding signal in assay [1] is 8.04 upbm affinity estimate (log intensity, higher = more binding, comparable within an allelic series); in assay [2], 8.22 upbm affinity estimate (log intensity, higher = more binding, comparable within an allelic series); in assay [3] it was 8.23 upbm affinity estimate (log intensity, higher = more binding, comparable within an allelic series).
With CCGATTAA, the binding signal is 11.3 upbm affinity estimate (log intensity, higher = more binding, comparable within an allelic series) in assay [1]; 12.5 upbm affinity estimate (log intensity, higher = more binding, comparable within an allelic series) in assay [2]; 11.3 upbm affinity estimate (log intensity, higher = more binding, comparable within an allelic series) in assay [3].
Take GCGCAGCA: the binding signal in assay [1] is 7.82 upbm affinity estimate (log intensity, higher = more binding, comparable within an allelic series); in assay [2] it was 7.9 upbm affinity estimate (log intensity, higher = more binding, comparable within an allelic series); in assay [3] it was 7.91 upbm affinity estimate (log intensity, higher = more binding, comparable within an allelic series).
On to ACGTAATA, for which the binding signal in assay [1] was 10.2 upbm affinity estimate (log intensity, higher = more binding, comparable within an allelic series); in assay [2], 10.5 upbm affinity estimate (log intensity, higher = more binding, comparable within an allelic series); in assay [3], 10.1 upbm affinity estimate (log intensity, higher = more binding, comparable within an allelic series).
Regarding ACCGATTA, the binding signal in assay [1] was 11.5 upbm affinity estimate (log intensity, higher = more binding, comparable within an allelic series); in assay [2], 12.9 upbm affinity estimate (log intensity, higher = more binding, comparable within an allelic series); in assay [3], 11.5 upbm affinity estimate (log intensity, higher = more binding, comparable within an allelic series).
Consider ACCTATTA, for which the binding signal was 11.4 upbm affinity estimate (log intensity, higher = more binding, comparable within an allelic series) in assay [1]; 12 upbm affinity estimate (log intensity, higher = more binding, comparable within an allelic series) in assay [2]; 11.1 upbm affinity estimate (log intensity, higher = more binding, comparable within an allelic series) in assay [3].
As to CCAAGGGC, the binding signal in assay [1] is 8.09 upbm affinity estimate (log intensity, higher = more binding, comparable within an allelic series); in assay [2] it was 8.33 upbm affinity estimate (log intensity, higher = more binding, comparable within an allelic series); in assay [3], 8.21 upbm affinity estimate (log intensity, higher = more binding, comparable within an allelic series).
With CCAAATTA, the binding signal was 10.8 upbm affinity estimate (log intensity, higher = more binding, comparable within an allelic series) in assay [1]; 11.4 upbm affinity estimate (log intensity, higher = more binding, comparable within an allelic series) in assay [2]; 10.8 upbm affinity estimate (log intensity, higher = more binding, comparable within an allelic series) in assay [3].
With CTAATGGC, the binding signal in assay [1] is 12 upbm affinity estimate (log intensity, higher = more binding, comparable within an allelic series); in assay [2] it was 12.7 upbm affinity estimate (log intensity, higher = more binding, comparable within an allelic series); in assay [3] it was 11.8 upbm affinity estimate (log intensity, higher = more binding, comparable within an allelic series).
Regarding CGGGCGCA, the binding signal was 7.97 upbm affinity estimate (log intensity, higher = more binding, comparable within an allelic series) in assay [1]; 7.92 upbm affinity estimate (log intensity, higher = more binding, comparable within an allelic series) in assay [2]; 7.91 upbm affinity estimate (log intensity, higher = more binding, comparable within an allelic series) in assay [3]; 6.81 upbm affinity estimate (log intensity, higher = more binding, comparable within an allelic series) in assay [4]; 6.96 upbm affinity estimate (log intensity, higher = more binding, comparable within an allelic series) in assay [5]; 6.94 upbm affinity estimate (log intensity, higher = more binding, comparable within an allelic series) in assay [6].
In the case of TACATATA, the binding signal in assay [1] was 9.51 upbm affinity estimate (log intensity, higher = more binding, comparable within an allelic series); in assay [2], 9.59 upbm affinity estimate (log intensity, higher = more binding, comparable within an allelic series); in assay [3], 9.49 upbm affinity estimate (log intensity, higher = more binding, comparable within an allelic series).
